ELG1 DNA repair = blocks ELG1-dependent DNA repair in HEK293T cells. 330,000 tested, 2.3% active. Potency, µM (series often up to 46.1 µM), inactives show top-dose activity change, negative = inhibition, most hits filed as inhibitors. HEK293T ELG1-luciferase reporter, luminescence, 16 h; DNA damage induced by 5-fluorouridine; further: on the % scale 0 is the no-effect control and ±100 the full control effect; nearly all actives have a fitted effect of over 55% in size
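Overnight (16 hr) co-exposure of 2,000 cells/well to 5-fluorouridine and compound at 37 °C preceded detection. Luciferase was quantified via ONE-Glo luminescence; loss of signal denotes inhibition.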
SMN2 splice up = enhancers of SMN2 splice variant expression; 210,000 tested, 2.8% active; Potency, µM (doses to about 46.1 µM), for the others: at the highest dose activity change, positive = activation, usual class: activators; HEK293 SMN2-luciferase splicing reporter, luminescence, 30-36 h; further: % of control where 0% means no effect; nearly all actives have a fitted effect of over 55% in size
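HEK293 cells carry an SMN2 minigene-luciferase reporter in which exon 7 inclusion puts luciferase in frame. Cells were seeded at 2000 cells/well, attached for 10-12 hours, then exposed to compounds for 30-36 hours at 37C before ONE-Glo luminescence.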
ELG1 genotox = induces genotoxicity in HEK293T cells with luciferase-tagged ELG1; HEK293T ELG1-luciferase reporter, luminescence, 16 h; 330,000 tested, 1.3% active; Potency, µM (doses to about 46 µM), inactives show top-dose activity change, positive = activation, most hits filed as activators; AID 504466; further: % of control where 0% means no effect; nearly all actives have a fitted effect of over 60% in size
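Cells (2,000/well) expressing the ELG1-luciferase fusion are dosed by pin tool and kept 16 hr at 37 °C, 5% CO2. Signal comes from ONE-Glo luciferase reagent after 30 min at room temperature.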
NPC1 prom act = activates the NPC1 promoter; Potency, µM (highest dose often 9.22 µM), without a hit: top-dose activation, hits mostly activators; 320,000 tested, 2.4% active; Huh7 NPC1 promoter luciferase reporter, 24 h; further: % of control where 0% means no effect; nearly all actives have a fitted effect of over 60% in size
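Luciferase expression driven by the NPC1 promoter was measured in stably transfected Huh7 cells after a 24 h compound incubation, using a luciferase reagent and a luminescence read.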
Rab9 promoter act = activators of Rab9 promoter | 320,000 tested, 2.8% active | Huh7 Rab9 promoter-luciferase reporter, luminescence, 24 h | Potency, µM (titrated, usually from 9.22 µM), for inactives: top-dose activation, negative = inhibition, most hits filed as activators | AID 485297; further: % of control where 0% means no effect; nearly all actives have a fitted effect of over 60% in size
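Steps: seed 1500 Huh7 Rab9-luc cells per well, rest 2 h at 37 °C; add compound in DMSO; incubate 24 h; add luciferase reagent, 10 min ambient; read luminescence.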
FLuc counter = inhibits or activates purified firefly luciferase, miR-21 counter-screen | Potency, µM (titrated, usually from 57.5 µM), for inactives: at the highest dose activity change, negative = inhibition, usual class: inhibitors | P08659 | 360,000 tested, 6.9% active | purified FLuc, Km substrates, luminescence inhibition;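 further: plate controls were vehicle for no effect and reference inhibitor for full effect; nearly all actives have a fitted effect of over 55% in size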
Target sequence (P08659 whole entry, looked up): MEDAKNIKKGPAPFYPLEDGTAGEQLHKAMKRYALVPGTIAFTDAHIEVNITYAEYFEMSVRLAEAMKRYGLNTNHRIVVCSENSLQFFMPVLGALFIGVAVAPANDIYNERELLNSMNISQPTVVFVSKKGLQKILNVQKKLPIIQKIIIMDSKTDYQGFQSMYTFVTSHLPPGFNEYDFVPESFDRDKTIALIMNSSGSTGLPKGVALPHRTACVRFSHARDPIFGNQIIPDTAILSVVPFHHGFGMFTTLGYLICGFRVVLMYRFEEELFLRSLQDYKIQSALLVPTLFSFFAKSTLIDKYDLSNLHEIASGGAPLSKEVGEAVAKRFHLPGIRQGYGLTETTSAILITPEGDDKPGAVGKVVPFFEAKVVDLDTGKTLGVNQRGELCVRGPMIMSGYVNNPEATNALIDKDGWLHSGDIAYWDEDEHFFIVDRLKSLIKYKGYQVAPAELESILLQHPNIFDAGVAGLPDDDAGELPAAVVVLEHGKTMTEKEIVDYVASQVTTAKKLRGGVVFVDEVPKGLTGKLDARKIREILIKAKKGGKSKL
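Purified P. pyralis luciferase, 10 nM final, with Km-level 10 uM D-luciferin and 10 uM ATP in 50 mM Tris acetate pH 7.5, 10 mM Mg acetate, 0.01% Tween-20, 0.05% BSA; 6-point qHTS titration about 60 µM downward; luminescence read.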
* = called active by the depositor; ? = inconclusive; . = no result given; [ ] = dose if it differs, or a comment. Rows were chosen to be rich in hits. Some 9.2% of all compounds tested hit in one or more screens of this group. The call rests on the fitted dose curve; in most records, active means well fitted curve in the direction sought with a large enough effect; inconclusive means small, poorly fitted or top-dose-only effect, or another doubt; inactive means no such curve, though single readings can be large; an effect the other way counts as inactive or inconclusive. Potency means the concentration at half of the fitted maximal effect.

SMILES	ELG1 DNA repair	SMN2 splice up	ELG1 genotox	NPC1 prom act	Rab9 promoter act	FLuc counter
CC(C)NC(=O)CCCOc1ccc(Cl)cc1Cl	?	-2.4%	?	15.3%	24.0%	?
O=C(O)c1ccc2nc(-c3ccccc3)sc2c1	?	0.1µM*	?	-27.2%	-28.2%	2.39µM*
COc1ccc(CCNC(=O)c2cccs2)cc1OC	-8.1%	10.0%	-2.4%	-4.8%	-5.3%	-1.0%
CC(=O)Nc1ccc(NC(=O)CN2CCN(c3ccccn3)CC2)cc1	14.8%	.	-0.3%	-1.5%	-0.7%	-0.5%
O=C(CCCN1C(=O)/C(=C/c2ccccc2Cl)SC1=S)NNC(=O)c1ccncc1	?	.	-9.3%	-13.2%	-13.6%	15.1µM*
C=CCn1c(SCC(=O)NC2CCS(=O)(=O)C2)nnc1-c1ccc(Cl)cc1 (stereo not drawn)	8.4%	.	-5.1%	1.3%	-2.7%	-2.0%
COc1cccc(NC(=O)CC(=O)c2ccccc2)c1	?	.	?	3.55µM*	2.82µM*	16.9µM*
c1csc(-c2nc(CN3CCSCC3)cs2)c1	?	.	2.59µM*	?	0.398µM*	2.39µM*
O=C(Nc1ccc(F)cc1)c1ccc2ncsc2c1	?	.	?	2.24µM*	3.55µM*	23.9µM*
Cc1ccccc1NC(=O)c1csc2c1CCCC2	?	?	25.9µM*	?	29.1%	19µM*
COc1ccc(CNC(=O)Nc2ccccc2)cc1	?	.	?	?	3.55µM*	19µM*
Cn1c(=O)[nH]c(=O)c2c1nc(CN1CCN(c3ccc(F)cc3)CC1)n2CCCc1ccccc1	?	6.7%	-2.4%	1.6%	-3.3%	1.8%
CC1CC(C)CN(C(=O)Nc2ccc(Br)cc2)C1 (stereo not drawn)	3.3%	10.7%	0.3%	-0.6%	10.2%	?
Cn1c(CNC(=O)CCNC(=O)c2cccc(Br)c2)cc(=O)n(C)c1=O	9.3%	.	4.7%	-1.0%	-1.0%	0.1%
COC(=O)CSc1nc2ccc(C)cc2[nH]1	20.6%	-1.6%	1.2%	-0.9%	0.3%	?
COCCNC(=O)C(c1ccc(C)cc1)N(Cc1cccs1)C(=O)CCC(=O)Nc1ccccn1 (stereo not drawn)	0.4%	.	-2.8%	2.3%	2.7%	0.8%
O=C(C1CCCN(S(=O)(=O)c2cccc3nsnc23)C1)N1CCc2ccccc2C1 (stereo not drawn)	16.4µM*	-35.0%	-10.8%	-0.4%	-1.0%	4.1%
CC1CCc2c(sc(/N=C/N(C)C)c2C#N)C1 (stereo not drawn)	?	24.8%	?	24.2%	4.47µM*	15.1µM*
Nc1ccc(-c2nc3ccc(C(=O)O)cc3s2)cc1	?	.	?	-38.9%	-43.0%	0.213µM*
CSc1ncccc1-c1nc2ccccc2[nH]1	?	-0.6%	11.0%	19.3%	25.0%	21.3µM*
Cc1ccccc1-c1ccc(C(=O)Nc2cccc(F)c2)o1	?	13.1%	?	5.6%	14.9%	9.53µM*
O=C1NCCC/C1=N/Nc1cc(F)ccc1F	?	.	?	?	?	19µM*
Cc1cc(NC(=O)c2cc3ccccc3o2)cc(C)c1OCC(=O)N1CCOCC1	?	-4.5%	-16.3%	8.4%	-4.3%	12µM*
Cc1cc2c(n1-c1ccc(C(=O)NCCc3ccc(Cl)cc3)cc1)CCCC2	.	.	.	.	.	-1.8%
CC(C)CN1CCC(=O)N([C@H](CO)c2ccccc2)CC1	18.3%	.	1.7%	1.6%	-0.1%	6.8%
SMILES	ELG1 DNA repair	SMN2 splice up	ELG1 genotox	NPC1 prom act	Rab9 promoter act	FLuc counter
CC(=O)N(C)c1ccc(N=Nc2c(C)[nH]n(-c3ccccc3)c2=O)cc1	-1.0%	.	-6.8%	-0.2%	-9.6%	-15.1%
Cc1ccc(C(=O)NCC(c2ccco2)S(=O)(=O)c2ccc(Cl)cc2)cc1C (stereo not drawn)	.	.	.	.	.	-13.7%
O=C(N/N=C/c1ccccc1F)NC1CCCCC1	?	?	?	?	2.82µM*	23.9µM*
Cc1ccc2c(CN3CCC(C)CC3)cc(=O)oc2c1C	?	.	?	?	?	16.9µM*
COc1ccc(C(=O)Nc2ccc(C)cn2)c(OC)c1	?	.	0.092µM*	?	0.355µM*	0.19µM*
COc1cccc(-c2noc(-c3cccs3)n2)c1	?	12.6µM*	1.3µM*	?	1µM*	2.13µM*
CCOCCCn1c(=O)c2ccccc2n2c(=S)[nH]nc12	3.4%	.	0.0%	-3.4%	-5.6%	-2.1%
O=C(O)c1cccc(N2C(=O)c3cccc4cccc(c34)C2=O)c1	1.1%	.	-1.7%	-4.1%	1.0%	-6.3%
O=c1nc(/C=C/c2ccc(O)c(O)c2)oc2ccccc12	?	.	20.6µM*	?	?	8.49µM*
Cc1nc2cc(NCc3nc4ccccc4n3Cc3ccccc3)ccc2n1C	?	1.1%	?	1.12µM*	0.708µM*	0.601µM*
Cc1ccc(C)c(NC(=O)CCc2nc3cccnc3n2Cc2cccs2)c1	.	-8.6%	.	.	.	-7.0%
Cc1nc(S(=O)(=O)N(C)c2ccccc2)c(C#N)c(C)c1Cl	23.1µM*	-41.8%	-12.0%	-1.4%	-5.2%	0.5%
O=C(C[C@H]1C/C=C\CC[C@@H](Cc2ccc(F)cc2)C(=O)O[C@@H](c2ccccc2)CNC1=O)N[C@@H](CO)Cc1ccccc1	0.2%	.	4.7%	.	.	.
COc1ccc(C2=CC(c3ccc(OC)c(OC)c3)n3nnnc3N2)c(OC)c1 (stereo not drawn)	?	.	-2.3%	-1.4%	1.6%	-8.0%
CCOc1ccc(C(=O)Nc2cccc(C)n2)cc1	?	5.01µM*	?	2µM*	1µM*	2.39µM*
C=CC[C@@H](CC(=O)N(CCO)Cc1ccccc1)C(=O)N[C@@H](COC(=O)[C@@H](CC=C)Cc1ccc(F)cc1)Cc1c[nH]c2ccccc12	18.3µM*	.	-15.3%	.	.	.
COc1ccc2oc(=O)cc(CN3CCN(c4ccccc4F)CC3)c2c1	.	2.7%	.	.	.	-2.5%
CCCNS(=O)(=O)c1ccc(CCC(=O)Nc2cc(Cl)ccc2Oc2ccccc2)cc1	23.1µM*	-62.2%	-9.1%	-1.7%	-3.8%	3.0%
COc1cc(-c2nc(-c3cccc(C)c3)no2)cc(OC)c1OC	18.4µM*	28.8%	0.7%	7.9%	5.2%	?
COc1ccc(N2Cc3ccccc3C2=O)cc1	?	.	1.83µM*	?	0.501µM*	3.38µM*
Cn1c(N)c(C(=O)Nc2ccc3ccccc3c2)sc1=S	?	?	?	1.78µM*	2.24µM*	?
Cc1ccccc1Nc1oc(-c2ccccc2)nc1-c1cccs1	.	4.9%	.	.	.	.
COc1ccc(N2CC(NC(=O)c3cc4ccccc4o3)CC2=O)cc1OC (stereo not drawn)	.	.	.	.	.	2.4%
COc1cccc(NC(=O)c2csc3c2CCCC3)c1	?	14.1µM*	?	?	?	9.53µM*

High-throughput results from PubChem.
